Screening data as filed in PubChem.
A549 tox: Nrf2 qHTS screen for inhibitors: counterscreen for cytotoxicity | A549 ARE-Fluc cells, CellTiter-Fluor viability, 18-24 h | Potency, µM (top dose mostly 46 µM), for inactives: top-dose activity change, negative = cytotoxicity, actives largely listed as inhibitors | 390,000 compounds, 0.16% hits | AID 504648, 2011; note: potency is the fitted concentration of half-maximal effect; % is set by controls: 0 for no effect and ±100 for the full control effect
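Cytotoxicity counterscreen: CellTiter-Fluor fluorescence was measured in A549 ARE_Fluc cells after 18-24 h of compound exposure in a concentration series. The subsequent BugLite luminescent read reports ARE-luciferase activity.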
Nrf2 inh: Nrf2 qHTS screen for inhibitors. AID 504444, 2011. A549 ARE-Fluc reporter, luciferase luminescence, 18-24 h. Potency, µM (top dose mostly 46 µM), for inactives: at the top dose activity change, negative = inhibition, usual class: inhibitors. 360,000 compounds, 2.1% hits; note: potency is the fitted concentration of half-maximal effect; % is set by controls: 0 for no effect and ±100 for the full control effect; nearly all actives have a fitted effect of over 60% in size
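Two sequential reads on A549 ARE_Fluc cells exposed to compound for 18-24 h: a CellTiter-Fluor fluorescence read for viability, then a luciferase luminescence read for Nrf2/ARE activity.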
CCT modulator: High-Throughput Screening for Modulators of Cytosolic Chaperonin Activity; purified chaperonin ATPase assay, HTRF ADP detection, 30 min; activity change, % (test concentration not listed), hits read low; 360,000 compounds, 0.3% hits; AID 651819, 2012; in the data active = activity change below about -30%; note: % is set by controls: 0 for no effect and ±100 for the full control effect
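We incubate TRiC, 40 or 20 nM final, with library compounds at 76 uM and 10 uM ATP for 30 min at 37 °C. ADP formed is detected with Transcreener HTRF reagents after 30 min at room temperature.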
TCR activator: Activators of T cell receptors: qHTS campaign | primary human leukocytes, anti-CD3, IL-2 HTRF, 48 h | 330,000 tested, under 10 active | AID 504894, 2011 | Potency, µM (doses to about 9.22 µM), inactives show at the highest dose activation of IL-2 secretion, usual class: activators; note: % of control where 0% means no effect
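Human primary leukocytes + a-CD3 beads + cpd, 48 hr; IL-2 in supernatant by HTRF (ex 320nm / em 665nm). No co-stimulatory signal supplied.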
Nrf2 activator: qHTS of Nrf2 Activators; AREc32 ARE-luciferase reporter (MCF7-derived line), luminescence, 24 h; Potency, µM (titrated, usually from 46.1 µM), for the others: at the highest dose activation, actives largely listed as activators; 410,000 compounds, 0.31% hits; AID 624171, 2012; note: potency is the fitted concentration of half-maximal effect; % of control where 0% means no effect; nearly all actives have a fitted effect of over 65% in size
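Quantitative high-throughput format: AREc32 reporter cells, 1000 per well, received compound by pin transfer and were incubated 24 hr at 37 deg C, 5% CO2, before Steady-Glo luminescence detection.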
AT treatment: qHTS Assay for Identifying a Potential Treatment of Ataxia-Telangiectasia; 320,000 compounds, 0.19% hits; F2112 A-T fibroblasts, KAP-1 phosphorylation AlphaLISA; neocarzinostatin DNA damage 30 min before lysis; Potency, µM (doses to about 57.5 µM), inactives show top-dose activation, usual class: activators; AID 485349, 2010; note: potency is the fitted concentration of half-maximal effect; % of control where 0% means no effect; nearly all actives have a fitted effect of over 45% in size
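ATM-like activity read as KAP-1 phosphorylation via AlphaLISA donor/acceptor antibody pairs after lysis and 6 hr at 25C. Cells were ATM-null patient fibroblasts (F2112, hTERT), dosed 60 min, then exposed to the DSB inducer NCS for 30 min.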
Starred values were filed as active, the others as inactive; ? = inconclusive; nt = no result given; [ ] = remark or other dose. Rows were chosen to be rich in hits. Some 2.6% of all compounds tested hit in one or more screens of this group. Unless noted, calls come from the whole dose curve; as a rule, active = well fitted curve in the direction sought with a large enough effect; inconclusive = small, poorly fitted or top-dose-only effect, or another doubt; inactive = no such curve, though single readings can be large; an effect the other way counts as inactive or inconclusive.

SMILES	A549 tox	Nrf2 inh	CCT modulator	TCR activator	Nrf2 activator	AT treatment
COc1ccccc1OCC(=O)N(Cc1nc(-c2ccccc2)no1)C(C)C	-12.0%	13µM*	3.2	-1.7%	2.2%	7.8%
COc1cc(NC(=O)CC(C)S(=O)(=O)c2cc3c4c(c2)CCN4C(=O)CC3)cc(OC)c1 (stereo not given)	3.5%	?	nt	nt	-0.1%	nt
CSc1ccc(CNC(=O)C2(C)CCCN(C(C)=O)C2)cc1 (stereo not given)	nt	nt	0.7	nt	-0.5%	nt
CC1=Nc2nc(N3CCCCCC3)c(C#N)c3c4c(nc(c23)N1)N(c1ccc2ccccc2c1)C(=O)C4	9.9%	1.1%	0.7	0.4%	-0.4%	nt
CCn1c(=N)n(CC(=O)c2ccco2)c2ccccc21	-25.7%	-19.5%	0.4	-30.2%	10µM*	-5.0%
COc1ccc(CCNC(=O)Cn2nc(C)n3nc(-c4ccccc4)cc3c2=O)cc1OC	-4.1%	-2.4%	-12.1	3.1%	0.3%	1.2%
CCNC(=S)N(CCc1c(C)[nH]c2ccc(C)cc12)Cc1cc(OC)c(OC)c(OC)c1	-29.6%	18.4µM*	-2.8	-0.3%	2.5%	-7.2%
O=C(CCc1ccccc1)NC(NC(=S)Nc1ccc(Br)cc1)C(Cl)(Cl)Cl (stereo not given)	?	9.2µM*	-3.7	1.2%	7.6%	-0.9%
Cc1ccc(-n2nc3c(=O)n(CC(=O)NCCc4ccc(Cl)cc4)nc(C)c3c2C)cc1	0.7%	-5.9%	-0.4	12.7%	0.6%	-1.8%
O=C(Nc1cccc(F)c1)C1CCCN(C(=O)c2ccc(Cl)cc2)C1 (stereo not given)	-11.4%	7.31µM*	-3.7	-0.1%	15.0%	-9.1%
O=[N+]([O-])c1ccc(N/N=C\c2cccnc2)nc1	-9.7%	?	-1.9	-3.1%	4.9%	3.0%
S=C(Nc1ccc(Nc2ccccc2)cc1)Nc1ccccn1	?	20.6µM*	0.7	6.1%	3.1%	0.4%
CCc1ccc(OCC(=O)NNC(=S)NC(=O)C2CC2)c(Br)c1	-15.4%	6.51µM*	0.3	-0.9%	-0.5%	12.6%
Cc1onc(-c2ccc3c(c2)OCO3)c1-c1ccc2[nH]ccc2c1	2.8%	14.6µM*	-1.1	-5.4%	10.4%	-3.4%
COc1ccc(C(C(=O)NC2CCCCC2)N(C(=O)Cc2c[nH]c3ccccc23)c2ccccc2C)cc1OC (stereo not given)	?	?	1.8	-6.1%[46.1 µM]	3.7%	-5.4%
O=C1NC(=S)S/C1=C\c1cc2ccccc2nc1N1CCCCC1	-28.1%	20.6µM*	0.0	-3.8%	-1.0%	7.1%
C=C1C(=O)C=C[C@]2(C)C[C@@H]3OC(=O)[C@](C)(O)[C@H]3C[C@@H]12	-27.2%	?	-1.9	4.3%	?	-22.6%
CC(C)c1ccc2[nH]c(O)c(N=NC(=O)c3cccc(S(=O)(=O)N4CCCCC4)c3)c2c1	?	18.4µM*	-1.6	2.3%[46.1 µM]	-0.2%	-11.2%
CCCc1nn(C)c(C(=O)Nc2ccc(Cl)cc2)c1Cl	7.3%	0.6%	-1.6	-9.7%[46.1 µM]	3.2%	3.6%
Cc1ccc(S(=O)(=O)N2CCC(c3nc(-c4cccs4)nc4ccccc34)CC2)cc1	7.1%	12.4%	nt	nt	nt	nt
CCc1ccc(NC(=O)Nc2ccsc2C(=O)OC)cc1	-16.6%	?	-1.6	13.5%	12.6µM*	7.7%
CC(C)(C)c1ccc(Oc2ccc(NC(=O)c3cccs3)cn2)cc1	-16.7%	16.4µM*	0.7	-0.1%	-0.9%	2.1%
COc1ccc(NC(=O)CN2C(=O)CSc3ccc(S(=O)(=O)N4CCCC4)cc32)cc1OC	0.0%	-25.5%	-36.7*	-7.0%	-0.7%	-9.6%
O=C(NCCc1nc2ccccc2n1CCOc1ccc2ccccc2c1)C1CCCCC1	-4.2%	?	nt	nt	nt	nt
